# Measurements published in PMC5540273 (PLoS ONE, 2017).
# Assays:
# Settings in all cases: concentration: 1 μM,replicates: in singlicate; n = 1
# [1] = tested on: T1, MLK1
# T1 construct: gene MAP3K9
# [2] = tested on: MLK2
# [3] = tested on: MLK3
# [4] = tested on: MRCKA
# [5] = tested on: T2, MRCKB
# T2 construct: gene CDC42BPB
# [6] = tested on: MST1R
# [7] = tested on: T3, MST1
# T3 construct: gene STK4
# [8] = tested on: T4, MST2
# T4 construct: gene STK3
# [9] = tested on: T5, MST3
# T5 construct: gene STK24
# [10] = tested on: MST4
# [11] = tested on: MTOR
# [12] = tested on: MUSK
# [13] = tested on: MYLK2
# [14] = tested on: MYLK4
# [15] = tested on: MYLK
# [16] = tested on: MYO3A
# [17] = tested on: MYO3B
# [18] = tested on: T6, NDR1
# T6 construct: gene STK38
# [19] = tested on: NDR2
# [20] = tested on: NEK10
# 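Note: KINOMEscan kinase panel screen.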
SMILES,%Inh [1],%Inh [2],%Inh [3],%Inh [4],%Inh [5],%Inh [6],%Inh [7],%Inh [8],%Inh [9],%Inh [10],%Inh [11],%Inh [12],%Inh [13],%Inh [14],%Inh [15],%Inh [16],%Inh [17],%Inh [18],%Inh [19],%Inh [20]
COc1cccc(C2=C(Nc3cccc(Cl)c3)C(=O)NC2=O)c1 [SB-341556],0%,16%,0%,0%,0%,0%,100%,22%,0%,0%,8%,9%,0%,23%,0%,0%,0%,0%,0%,73%
CCOC(=O)N1CCC(n2cnc(-c3ccc(F)cc3)c2-c2ccnc(N)n2)CC1 [SB-219952],4%,0%,27%,20%,3%,0%,20%,0%,44%,0%,66%,0%,20%,21%,45%,17%,0%,0%,0%,0%
COc1ccc(Nc2nccc(N3CCC(NC(=O)c4cccc(C#N)c4)C3)n2)cc1 (stereo not shown) [GSK1379730],1%,0%,22%,0%,0%,29%,19%,0%,0%,0%,10%,5%,0%,0%,0%,0%,0%,0%,0%,28%
Cl.c1ccc(Oc2ccc(Nc3ccnc4cc(-c5ccc(CN6CCNCC6)o5)ccc34)cc2)nc1 [GW567142],0%,0%,0%,0%,0%,39%,0%,31%,8%,0%,0%,0%,0%,8%,1%,7%,0%,10%,4%,3%
Cc1cccc(-c2nc(Nc3ccncc3)c3sccc3n2)n1 [GW869641],3%,34%,19%,67%,98.5%,0%,37%,17%,5%,40%,75%,0%,4%,0%,35%,9%,21%,35%,0%,24%
O=C(NCC1CC1)c1ccc(-c2cc(C(=O)NC3CC3)ccc2F)cc1 [GW810445],7%,0%,0%,0%,0%,0%,55%,0%,0%,0%,21%,0%,0%,0%,0%,0%,8%,0%,7%,0%
COc1cccc(OC)c1C(=O)Nc1cccc(-c2nn3ccccc3c2-c2ccnc(Nc3cccc(F)c3)n2)c1 [GSK361065],4%,10%,10%,0%,3%,23%,20%,61%,7%,0%,0%,3%,0%,0%,87%,28%,13%,17%,13%,0%
CCn1c(-c2nonc2N)nc2cncc(Br)c21 [SB-738004],0%,0%,12%,11%,0%,19%,0%,6%,19%,0%,15%,0%,16%,16%,31%,39%,3%,38%,35%,43%
COC(=O)c1cccc(NC(=O)NC2CCN(c3ccnc(Nc4cc(OC)c(OC)c(OC)c4)n3)C2)c1 (stereo not shown) [GSK1379767],33%,0%,34%,14%,0%,39%,6%,2%,0%,0%,26%,5%,25%,14%,11%,43%,0%,18%,38%,3%
Cc1ccc(Nc2ccnc(Nc3ccc4c(c3)CS(=O)(=O)C4)n2)cc1O.Cl [GW579362],94.2%,100%,89%,9%,0%,81%,19%,60%,29%,25%,30%,53%,32%,87%,27%,15%,0%,28%,0%,16%
Cc1ccc(CC(=O)N2CCc3cc(-c4cn(C)c5ncnc(N)c45)ccc32)cc1 [GSK2634758],15%,17%,24%,0%,9%,39%,94.9%,58%,56%,35%,32%,0%,87%,0%,0%,0%,9%,18%,8%,0%
CC(=O)c1c(-c2ccncc2)[nH]c(-c2ccncc2)c1C [GW493036],4%,0%,0%,20%,3%,42%,11%,8%,0%,0%,0%,8%,4%,7%,4%,42%,0%,19%,0%,0%
COc1cc2ncn(-c3cc(OCC4CCCCC4)c(C(N)=O)s3)c2cc1OC [GSK204559],12%,33%,34%,0%,0%,35%,11%,0%,0%,0%,7%,4%,9%,85%,20%,0%,0%,11%,0%,4%
Cn1ccc2ncnc(Oc3ccc(NC(=O)Nc4cccc(C(F)(F)F)c4)c(Cl)c3)c21,53%,12%,2%,3%,21%,33%,16%,24%,18%,0%,33%,94.6%,21%,5%,3%,0%,22%,17%,0%,0%
CN1CCN(CCCNc2nccc(-c3c(-c4ccc(F)cc4)nn4cc(C(N)=O)ccc34)n2)CC1 [GW622475],0%,16%,12%,11%,0%,36%,28%,15%,33%,0%,5%,6%,10%,5%,26%,10%,0%,33%,0%,25%
OCCn1cc(-c2cnc3nnn(Cc4ccc5ncccc5c4)c3n2)cn1,0%,0%,0%,0%,0%,0%,0%,0%,0%,0%,52%,0%,0%,0%,3%,0%,0%,7%,4%,0%
O=C(Nc1ccc(Oc2ccc3nc(NC(=O)C4CC4)cn3n2)c(F)c1)c1cccn(-c2ccccc2)c1=O,19%,32%,10%,0%,0%,39%,0%,0%,0%,0%,21%,99.5%,0%,0%,0%,0%,0%,3%,0%,0%
C[C@@H](Oc1cc(-n2cnc3cc(-c4ccncc4)ccc32)sc1C(N)=O)c1ccccc1Cl [GSK479719],61%,0%,24%,0%,8%,21%,56%,70%,0%,0%,6%,11%,22%,0%,1%,0%,0%,0%,0%,0%
Cc1cccc2c(-c3ccncc3)c(-c3ccc(F)cc3)nn12.Cl [GW461487],0%,0%,0%,0%,4%,44%,90.4%,46%,16%,0%,0%,7%,2%,0%,14%,8%,0%,25%,0%,14%
Cc1ccc(C(=O)Nc2ccc(Oc3ccc4nc(NC(=O)C5CC5)cn4c3)c(F)c2)c(=O)n1-c1ccccc1,80%,92.4%,13%,0%,0%,100%,47%,100%,5%,0%,0%,99.8%,0%,0%,15%,0%,4%,8%,0%,0%
COc1cc2c(Nc3ccc(NC(=O)c4ccccc4)cc3)ncnc2cc1OCCCN1CCOCC1 [GSK301329],0%,0%,13%,0%,0%,43%,16%,0%,0%,10%,15%,13%,0%,0%,2%,0%,0%,5%,0%,3%

SMILES,%Inh [1],%Inh [2],%Inh [3],%Inh [4],%Inh [5],%Inh [6],%Inh [7],%Inh [8],%Inh [9],%Inh [10],%Inh [11],%Inh [12],%Inh [13],%Inh [14],%Inh [15],%Inh [16],%Inh [17],%Inh [18],%Inh [19],%Inh [20]
CC(C(=O)NC1CCN(c2ccnc(Nc3ccc(F)cc3)n2)C1)c1ccc(Cl)cc1 (stereo not shown) [GSK1379713],0%,12%,0%,0%,0%,0%,5%,0%,0%,0%,17%,6%,3%,0%,0%,0%,0%,15%,0%,0%
Cn1ccc2ncnc(Oc3ccc(NC(=O)Nc4cnn(C(C)(C)C)c4)c(Cl)c3)c21,30%,26%,0%,0%,0%,10%,12%,0%,4%,0%,0%,21%,4%,11%,0%,1%,9%,6%,8%,14%
Nc1nccc(-c2ccc3c(N)n[nH]c3c2)n1 [GSK1034945],0%,0%,0%,11%,5%,27%,3%,0%,0%,0%,0%,9%,85%,83%,21%,8%,0%,0%,0%,0%
Cc1nnc(-c2ccc3occ(-c4ccc(S(C)=O)cc4)c3n2)o1 (stereo not shown),0%,0%,0%,0%,43%,2%,0%,0%,0%,0%,0%,0%,6%,0%,0%,0%,0%,0%,0%,0%
C[C@@H](Oc1cc(-n2cnc3cc(-c4cnn(C)c4)ccc32)sc1C(N)=O)c1ccccc1Cl [GSK580432],57%,49%,80%,20%,3%,64%,88%,70%,0%,14%,14%,64%,65%,22%,17%,17%,0%,15%,0%,30%
CS(=O)(=O)Nc1ccc(-c2ccnc3[nH]ccc23)cc1 [GSK993273],4%,33%,10%,12%,9%,34%,11%,5%,20%,11%,9%,24%,27%,95.5%,43%,0%,0%,20%,6%,71%
COC(=O)Nc1nc2cc(Oc3ccc(NC(=O)Nc4cc(C(F)(F)F)ccc4Cl)cc3)ccc2[nH]1.Cl [GW697465],1%,0%,8%,5%,0%,41%,0%,0%,0%,0%,19%,99.2%,6%,0%,0%,11%,0%,8%,0%,13%
CN(c1ccc2c(c1)nc(NCc1ccc(F)cc1)n2C)c1ccnc(Nc2ccc(CS(C)(=O)=O)cc2)n1.Cl [GW813244],24%,44%,0%,6%,0%,0%,16%,0%,1%,3%,0%,51%,0%,13%,1%,0%,45%,31%,0%,10%
O=C(Nc1cccc(Oc2ccc3nccn3n2)c1)Nc1cccc(C(F)(F)F)c1,0%,39%,0%,0%,0%,10%,6%,0%,0%,0%,23%,51%,0%,0%,0%,0%,3%,0%,0%,0%
Cn1cc(-c2cccc3c(N)c(C(N)=O)nnc23)cn1,8%,2%,2%,20%,3%,24%,23%,2%,51%,40%,0%,3%,0%,81%,33%,15%,23%,8%,23%,48%
CSc1nccc(-c2c(-c3ccc(F)cc3)ncn2CCCN2CCOCC2)n1.Cl [SB-217146],0%,28%,0%,0%,0%,0%,0%,0%,6%,0%,35%,0%,0%,0%,5%,21%,8%,42%,26%,14%
Cn1ccc2ncnc(Oc3ccc(NC(=O)Nc4ccnc(C(F)(F)F)c4)c(Cl)c3)c21,8%,0%,0%,0%,0%,32%,83%,0%,9%,0%,25%,42%,0%,0%,0%,0%,0%,0%,2%,0%
Cn1ccc2ncnc(Oc3ccc(NC(=O)Nc4cccc(C(F)(F)F)c4)c(F)c3)c21,21%,0%,32%,4%,0%,19%,0%,0%,0%,0%,10%,99.4%,0%,7%,19%,8%,49%,10%,8%,7%
CCCC(=O)Nc1n[nH]c2ncccc12 [SB-601436],0%,0%,1%,0%,0%,12%,0%,0%,0%,0%,0%,0%,0%,0%,2%,0%,12%,9%,0%,0%
CS(=O)(=O)c1cccc(CNc2nc(Nc3ccc4c(c3)[C@@H]3C[C@@H]4CNC3=O)ncc2C(F)(F)F)c1,99.8%,84%,98.1%,0%,0%,0%,0%,18%,15%,0%,12%,26%,12%,0%,12%,13%,54%,85%,6%,0%
Cc1n[nH]c2cc(Nc3ccnc(Nc4cccc(CN5CCOCC5)c4)n3)ccc12 [GW682569],89%,38%,58%,1%,0%,34%,0%,26%,14%,0%,14%,15%,9%,17%,21%,22%,0%,25%,14%,9%
CCN1CCN(CCCC(=O)Nc2n[nH]c3nc(-c4ccc(O)cc4)c(Br)cc23)CC1 [SB-731579],0%,0%,0%,0%,0%,17%,2%,57%,0%,60%,0%,0%,98.5%,1%,0%,62%,17%,0%,0%,0%
c1ccc(Oc2ccc(Nc3ccnc4ccc(-c5ccccn5)cc34)cc2)cc1 [GW407034],1%,3%,5%,2%,9%,0%,0%,0%,4%,0%,15%,15%,12%,4%,14%,10%,0%,0%,0%,2%
CCNCC(Cc1ccccc1)NC(=O)c1cc(Br)c(-c2ccnc3[nH]ccc23)s1.Cl.Cl (stereo not shown) [GSK1383280],0%,6%,0%,64%,98.2%,30%,0%,0%,1%,26%,8%,2%,22%,86%,73%,15%,0%,99.8%,52%,0%
O=C(Nc1n[nH]c2cc(-c3ccco3)ccc12)C1CC1 [SB-737447],0%,34%,0%,25%,1%,0%,0%,15%,17%,3%,0%,0%,86%,6%,44%,14%,0%,0%,22%,0%
